# Shown are actives, neighbours in structure and some others; about 2.1% of the full set was active somewhere.
# TDP43 rescue = qHTS of TDP-43 Inhibitors; TDP-43 expressing yeast growth rescue, BacTiter-Glo, 24 h; Potency, µM (doses to about 46.1 µM), for inactives: at the top dose growth rescue (activation), usual class: activators; 1.8% of 410,000 active; further: % of control where 0% means no effect; nearly all actives have a fitted effect of over 50% in size
#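 Readout is BacTiter-Glo luminescence of cell growth, so inhibitors register as activators. TDP-43-expressing yeast at OD600=0.02 in galactose medium, after raffinose pregrowth to mid-log, were incubated with compound for 24 hr at 30 deg C.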
# Abeta yeast res = qHTS for compounds that reverse cellular toxicity of Amyloid beta (A-beta) peptide in yeast: Primary Screen | 0.063% of 410,000 active | Potency, µM (top dose mostly 46.1 µM), actives largely listed as activators | yeast expressing A-beta42, growth rescue, OD600, 48 h; response scale: 0% DMSO, 100% iron-clioquinol control; further: nearly all actives have a fitted effect of over 55% in size
#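 Yeast growth medium received pinned compounds, then yeast cells expressing toxic A-beta were added; plates incubated at 30 C for 48 hr. Growth read as absorbance at 600 nm, normalized to DMSO and equimolar FeCl3 plus clioquinol controls.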
# FUS suppressor = qHTS for Suppressors of FUS Proteinopathy: Primary screen using FUS-linked yeast assay. S. cerevisiae FUS-expressing, growth rescue, OD600, 24 h. Potency, µM (highest dose often 76.6 µM), usual class: activators. 0.24% of 390,000 active;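 further: plate controls were DMSO vehicle for no effect and reference control for full effect; nearly all actives have a fitted effect of over 55% in size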
#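 Compound concentration series was pinned onto galactose-induced FUS-expressing yeast seeded at OD 0.005. Plates sat 24hr at 30C; absorbance at 600 nm gave growth. DMSO served as background control.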
# aSyn rescue = qHTS of alpha-syn Inhibitors. Potency, µM (doses to about 46.1 µM), for inactives: top-dose growth rescue (activation), usual class: activators. 0.14% of 370,000 active. Yeast expressing alpha-synuclein, growth rescue, BacTiter-Glo, 24 h; further: % of control where 0% means no effect; nearly all actives have a fitted effect of over 65% in size
#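 Rescue of yeast growth: cells expressing toxic alpha-synuclein, induced in galactose at OD600 0.02, incubated with compound 24 h at 30 C. ATP luminescence quantified growth; inhibitors of toxicity appear as activators.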
# The depositor's hits bear a star; i = inactive; ? = inconclusive; nt = not tested or not shown. The call rests on the fitted dose curve; in most records, active means well fitted curve in the direction sought with a large enough effect; inconclusive means small, poorly fitted or top-dose-only effect, or another doubt; inactive means no such curve, though single readings can be large; an effect the other way counts as inactive or inconclusive. Potency means the concentration at half of the fitted maximal effect.
SMILES,TDP43 rescue,Abeta yeast res,FUS suppressor,aSyn rescue
CCc1nnc(SC(CC)C(=O)Nc2cc(C)ccc2C)c2cc3occc3n12 (stereo not drawn),13.3%,i,i,nt
OC(c1ccc(F)c(F)c1)c1nc(-c2ccoc2)cs1 (stereo not drawn),4.1%,i,i,3.7%
CCCCn1c(=O)n(-c2ccc(Br)cc2F)c(=O)c2c3c(sc21)CN(C(C)=O)CC3,?,i,i,nt
COc1ccc(-c2nc(CSCC(=O)N3CCN(c4cccc(C)c4)C(C)C3)c(C)o2)cc1OC (stereo not drawn),22.4µM*,i,?,7.9%
O=S(=O)(c1ccc(F)cc1)c1snnc1-c1ccccc1,14.1µM*,i,i,-5.8%
COc1cc(OC)c(C(=O)/C=C/c2ccccc2)c(O)c1O,12.6µM*,i,i,7.3%
Cc1cc(Br)cn2c(Cc3ccccc3)c(-c3ccco3)nc12,11.2µM*,i,i,1.0%
CCn1cc(C(=O)N2CCN(c3ccc(OC)cc3)CC2)c2cc(OC)c(OC)cc2c1=O,22.1%,i,i,3.2%
CCc1ccc(CNC(=O)c2cnc3c(C)cccn3c2=O)cc1,15.8µM*,i,i,nt
COC(=O)C[C@H]1C=C[C@H](NC(=O)Cc2ccccc2)[C@@H](CO)O1,20.9%,i,i,3.55µM*
Clc1ccc2c(c1)c1ccccc1n2CN1CCOCC1,?,i,i,-4.5%
Cc1cc(OC(C)C(=O)N2CCC(c3nc4ccccc4o3)CC2)ccc1Cl (stereo not drawn),25.1µM*,i,?,nt
Cc1ccc(SCCNS(=O)(=O)c2ccc(F)cc2)cc1,?,i,i,17.4%
CCOC(=O)[C@@]12CCC3=C1N(CCC3)C(=O)[C@H](CC(=O)NCCC(C)C)C2,nt,nt,i,nt
N#CCCN1CCN(C(=S)c2ccc(-c3ccc(Cl)cc3)o2)CC1,12.6µM*,i,i,7.4%
COc1ccc(/C(N)=N/OC(=O)c2ccco2)cc1,17.8µM*,i,i,-16.5%
CCN(CC)c1cc(C)nc2nc(-c3ccc(C)cc3)nn12,20µM*,i,i,nt
Cc1cccc(COCC(Cc2ccccc2)N2CCN(C(=O)c3cccc(Cl)c3)CCC2=O)c1 (stereo not drawn),20.0%,i,?,?
COc1ccc(C2=CC(=O)C[C@H](c3ccc(OC)c(OC)c3)C2)cn1,?,i,i,6.0%
O=C(O)CNC(=O)/C=C/c1ccc(Cl)cc1Cl,4.6%,i,i,-3.1%
Cc1c(C2(O)CCCCC2)[nH]c2cc(C(F)(F)F)ccc12,6.31µM*,i,i,-15.9%
COc1cc2[nH]c(=O)n(CCCC(=O)NCc3ccccc3Cl)c(=O)c2cc1OC,-6.1%,i,i,nt
CCCCn1c(N)c(N(CC(C)C)C(=O)c2ccc(Cl)c(S(=O)(=O)N3CCCC3)c2)c(=O)[nH]c1=O,-9.2%,i,31.6µM*,-15.7%
CC(=O)Nc1ccc(-c2ccnc3c2CC(C)(C(=O)Nc2cccc(C(C)=O)c2)O3)cc1 (stereo not drawn),25.9%,i,i,-3.4%
COc1ccccc1C(=O)NS(=O)(=O)c1ccc(C)cc1,17.8µM*,i,i,?
SMILES,TDP43 rescue,Abeta yeast res,FUS suppressor,aSyn rescue
Cc1ccc(-c2cnc(C3CC3)o2)cc1S(=O)(=O)Nc1ccccc1,31.6µM*,i,i,?
COc1cccc(NC(=O)c2cnn(-c3ccccc3)c2C)c1,20µM*,i,i,3.3%
COc1ccc2c(c1)c(=O)oc1cc(OCC(=O)N3CCCC(C)C3)ccc12 (stereo not drawn),25.1µM*,i,i,-0.1%
O=C(CS(=O)(=O)c1cccc2nsnc12)Nc1ccccc1,0.0%,i,i,3.0%
COc1ccc(OCC(=O)O/N=C(\N)c2ccc(OC)c(OC)c2)cc1,19.9%,i,i,2.6%
Cc1csc(NC(=O)C(C)Oc2ccc(Br)cc2)n1 (stereo not drawn),35.5µM*,i,i,-15.8%
COc1ccc(C(=O)CSc2nnc(-c3cccc(Cl)c3)n2Cc2ccco2)cc1,nt,nt,i,nt
Cc1sc2ccccc2[n+]1CCCC[n+]1c(C)sc2ccccc21,nt,nt,nt,-0.3%
CCCCCN(C(=O)CCC(=O)OC(C)C(=O)NCc1ccccc1)c1c(N)n(CCCC)c(=O)[nH]c1=O (stereo not drawn),-8.5%,i,i,-4.7%
O=C(CC1C(=O)N(c2ccccc2)C(=O)N1Cc1ccc2c(c1)OCO2)Nc1ccccc1 (stereo not drawn),-0.1%,i,i,nt
Cc1noc(-c2ccc(N3CCCCC3)c([N+](=O)[O-])c2)n1,17.8µM*,i,i,nt
COc1cccc2c(Cl)c(CC=C(Cl)Cl)c(C)nc12,11.2µM*,i,i,-18.4%
C=CCc1c(C)nc2c(OC)cccc2c1Cl,14.9%,i,i,25.8%
CC(C)c1cnc2c(c1SCC(=O)Nc1cccc([N+](=O)[O-])c1)c(=O)n(C)c(=O)n2C,11.2µM*,i,i,nt
Oc1ccc(Cl)cc1C1=Nc2ccccc2N=C(c2cccc(Br)c2)C1,3.2%,i,i,nt
CN(C1=C(NC(=O)c2ccc(Cl)cc2)C(=O)c2ccccc2C1=O)c1ccccc1,35.5µM*,i,nt,-5.0%
COc1ccc(CCNC(=O)CN2C(=O)COc3ccc(S(=O)(=O)N4CCCCCC4)cc32)cc1OC,1.0%,i,i,-3.6%
Cc1cc(C)c2sc(NC(=O)C3=COCCO3)nc2c1,17.8µM*,i,?,-2.1%
CC(C)Cc1nnc(NC(=O)c2ccc3c(c2)OCCO3)s1,20µM*,i,i,1.3%
Cn1c(SCc2c(Cl)cccc2Cl)nnc1-c1cccs1,17.8µM*,i,i,11.8%
CCN(CC)C(=O)C1CCCc2c1[nH]c1ccc(Cl)cc21 (stereo not drawn),14.1µM*,i,i,-7.3%
O=S(=O)(NCCc1csc(-c2cccc(F)c2)n1)c1cc(F)ccc1F,2.51µM*,?,i,nt
COc1ccc(NC(=O)Nc2ccc(OCc3ccccc3)cc2)cn1,2.6%,i,i,-5.5%
CCN(C(=O)c1cnc(N2CCN(c3ncccn3)CC2)c2ccccc12)c1cccc(Cl)c1,?,i,i,-18.3%
COc1cccc(CNC(=O)c2nn(C)c3c2CSc2ccccc2-3)c1,17.8µM*,i,?,nt
N/C(=N\OC(=O)c1ccccc1Cl)c1cccc([N+](=O)[O-])c1,11.2µM*,i,i,-32.3%
COc1ccc(NC(=O)/C(Cl)=C(/Cl)S(=O)(=O)Cc2ccccc2)cn1,3.16µM*,i,i,-35.9%
Cc1cc(C)c2ccc(NN)nc2c1O,5.3%,i,i,-1.6%

# From PubChem BioAssay
